High-throughput results (PubChem)
The entries come from a sample that favours hits as a whole.
Peg3 imprint: qHTS Assay for Compounds that Induce Erasure of Genomic Imprints. mouse ES Peg3-LacZ reporter, beta-gal luminescence, 40 h. Potency, µM (doses to about 60.7 µM), without a hit: at the top dose activity change, positive = activation, actives largely listed as activators. actives 0.02% (n = 110,000); note: potency is the fitted concentration of half-maximal effect
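Each well holds 300 Peg3LacZ-Neo (maternal) female ES cells incubated 40 h at 37C, 5% CO2. LacZ is measured by BetaGlo luminescence, with AC50 and maximum efficacy derived from dose-response curves.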
HBB splice mod: qHTS Assay for Modulators of Hemoglobin Beta Chain Splicing; HBB splicing reporter cell assay, activation; EGFP reporter with mutant IVS2-654 intron; response scale: normalised to 500 nM splice-correcting PNA; Potency, µM (top dose mostly 46.1 µM), inactives show top-dose activation, most hits filed as activators; actives 0.06% (n = 65,000); AID 925, 2007; note: potency is the fitted concentration of half-maximal effect; 0% is about no effect
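Compounds were applied for 2 days to HeLa EGFP-654 cells, 500/well in Optimem with 2% FCS. The reporter's EGFP is disrupted by mis-splicing of beta-globin intron IVS2-654. Readout: summed well GFP fluorescence from 488 nm laser scanning; reference was 500 nM antisense […] 654 PNA.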
IkB sig inh: IkB Signaling; ABC-DLBCL IkBa-CBG/CBR dual luciferase ratio, 4 h; response scale: scaled: untreated 0%, proteasome inhibitor 100%; Potency, µM (series often up to 57.1 µM), for the others: top-dose IkBa stabilization activation; actives 0.04% (n = 110,000); active = well fitted curve in the direction sought with a large enough effect in the signal ratio, not every such curve was filed as active; inconclusive = small, poorly fitted or top-dose-only effect, or a change in a side signal; the % refers to the signal ratio;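 note: potency is the fitted concentration of half-maximal effect; the direction sought is a rising ratio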
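Luminescence ratio of IκBα-fused green versus native red beetle luciferase in OCI-Ly3 cells, 4 h post-doxycycline with compound; red signal alone, scaled from basal (0%) to zero light (-100%), flagged nonspecific or cytotoxic effects.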
CRE-bla Fsk: Cell signaling CRE-BLA (Fsk stim); CHO CRE-bla reporter (cAMP response element driving beta-lactamase), forskolin EC10, beta-lactamase ratio; AID 662, 2007; Potency, µM (highest dose often 38.2 µM), inactives show at the highest dose activity change, negative = inhibition, most hits filed as activators; actives 2.5% (n = 71,000); active = well fitted activation curve with a large enough effect in the signal ratio, with a control signal flat, not every such curve was filed as active; inconclusive = small, poorly fitted or top-dose-only effect, or effect the other way, or a change in a side signal; the % refers to the signal ratio; note: potency is the fitted concentration of half-maximal effect; % of control where 0% means no effect
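CRE-bla CHO reporter cells treated with compound titration plus EC10 NKH 477 (water-soluble forskolin), incubated 3 h at 37 °C; CCF4 loading 2 h at room temperature, 460/530 nm emission ratio read, AC50 values derived for positive or negative modulators.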
Epigenetic mod: qHTS Assay for Epigenetic Modulators; AID 597, 2007; actives 0.09% (n = 68,000); mouse C127i GFP locus derepression, cytometry, 30 h; Potency, µM (highest dose often 46.1 µM), for the others: at the top dose GFP derepression (activation); note: % of control where 0% means no effect
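Murine C127i mammary cells carrying a silenced, stably integrated CMV-driven GFP reporter were treated with compound for 30 hours at 37 C. After PBS washes, GFP-positive cells were counted by laser-scanning microplate cytometry.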
* hit, by the source's call; ? = inconclusive; · = no result given; ! = a repeat was not active; [ ] = another dose, or the depositor's remark. Unless noted, calls come from the whole dose curve; as a rule, active = well fitted curve in the direction sought with a large enough effect; inconclusive = small, poorly fitted or top-dose-only effect, or another doubt; inactive = no such curve, though single readings can be large; an effect the other way counts as inactive or inconclusive.

SMILES | Peg3 imprint | HBB splice mod | IkB sig inh | CRE-bla Fsk | Epigenetic mod
CCS(=O)(=O)c1ncc(N(Cc2ccco2)Cc2sccc2C)c(C(=O)Nc2cc(C)ccc2C)n1 | -15%[10.9 µM] | · | -1% | · | ·
COc1ccc(CCNC(=O)c2nc(SCc3ccc(F)cc3)ncc2Cl)cc1OC | -15%[10.9 µM] | · | 10% | · | ·
COc1ccccc1CNc1ncncc1-c1ccc2c(c1)OCO2 | -7% | -1% | 1%[11.4 µM] | ? | 0%[9.22 µM]
Cc1ccc(C)c(N2CCN(C(=O)c3cc4c(=O)n(Cc5ccccc5)ccc4nc3C)CC2)c1 | -5%[10.9 µM] | · | ? | · | ·
COc1cc(-c2nc(S(=O)(=O)c3ccc(C)cc3)c(N(C)C)o2)cc(OC)c1OC | -9% | -1% | 2% | 2µM* | 0%
Cc1ccc(Nc2cc(C)nc(-n3nc(C)cc3C)n2)cc1 | -13%[10.9 µM] | · | -2% | · | ·
CCOc1ccccc1NC(=O)CSc1ncnc2c1oc1ccccc12 | -1% | 0% | 5% | 0.63µM* | 4%
CN(C)C(=O)c1ccc(-c2nc(Nc3ccccc3)c3ccccc3n2)cc1 | -10% | 0% | -6%[11.4 µM] | 3.2µM* | 11%[9.22 µM]
O=c1c2c3nc4ccccc4nc3n(/N=C/c3cccs3)c2ncn1-c1ccccc1 | -8% | 0%[0.369 µM] | 0% | 5µM* | -2%
Cc1ccc(Cl)cc1N1CCN(S(=O)(=O)c2ccc3c(c2)OCCO3)CC1 | -12% | · | 4% | 5% | 0%
COc1ccc(-c2nnc(CSc3ncnc4sc5c(c34)CCC5)o2)cc1OC | · | · | 1% | 2.5µM* | 5%
C1CCC(c2nn3c(-c4n[nH]c5c4CCC5)nnc3s2)CC1 | -18% | -1%[1.84 µM] | -2% | 13µM* | 0%
O=c1[nH]c2c(s1)C(c1ccccc1)C1C3CCC(C3)C1S2 (centres undefined) | -11% | -1% | ? | 10µM* | 4%
CCn1cc2nc(SCC(=O)Nc3ccc(C)cc3)n(Cc3ccc(C)cc3)c(=O)c2n1 | -3%[10.9 µM] | · | ? | · | ·
O=C(O)[C@@H]1[C@H](C(=O)O)[C@H]2C(=O)C=C[C@H]1N2Cc1ccccc1 | -19%[10.9 µM] | 0%[9.22 µM] | 4µM* | ? | -3%[9.22 µM]
COc1ccc(-c2nnc3sc(C(C)N4C(=O)c5ccccc5C4=O)nn23)cc1 (centres undefined) | -8% | 0% | -2% | 10µM* | -2%
Cc1cc(C)nc(-n2nc(C)c(Sc3ccc(F)cc3)c2N)n1 | -67% | 0% | ? | 2µM* | ?
Cc1cccc(OCc2ccc(-c3nc(C#N)c(N4CCC(C(N)=O)CC4)o3)o2)c1 | 9%[10.9 µM] | · | ? | · | ·
COc1cccc(Cn2c(=O)c(CCc3ccccc3)nc3cnc(OC)nc32)c1 | · | -2% | 0%[11.4 µM] | 13µM* | -3%[9.22 µM]
CCn1c(SCC(=O)Nc2nc3c(s2)CCCC3)nc2c1c(=O)n(C)c(=O)n2C | -12% | 0%[57.5 µM] | 1% | -3% | 0%
COc1ccc(-n2nnnc2C2CCN(S(=O)(=O)c3ccc(C)cc3)CC2)cc1 | -9%[10.9 µM] | · | ? | · | ·
CC(=O)N1CCN(c2ccc(Nc3ncnc4c3oc3ccccc34)cc2)CC1 | -42% | 3%[0.369 µM] | ? | -5% | 2%
Cc1cc(NC(=O)CSc2nc3c([nH]c4ccccc43)c(=O)n2-c2cccc(C(F)(F)F)c2)no1 | -11% | -1% | 3% | 2µM* | -2%
CSc1nnc2n(-c3ccccc3)c(=O)c3c4c(sc3n12)CCC4 | -10% | 0% | -3% | 2.5µM* | 3%
CCCN(C(=O)Nc1cn(CC(C)C)c(=O)c2ccccc12)c1ccc(F)cc1 | -1%[10.9 µM] | · | ? | · | ·
SMILES | Peg3 imprint | HBB splice mod | IkB sig inh | CRE-bla Fsk | Epigenetic mod
CCc1ccc(NC(=O)C2CCN(S(=O)(=O)c3cccc(-c4noc(C)n4)c3)CC2)cc1 | 13%[10.9 µM] | · | 0% | · | ·
CCCn1c(=O)[nH]c(=O)c2c1nc(-c1ccc3c(c1)OCCO3)n2CCN1CCOCC1 | -5% | 0% | 0% | 4µM* | -2%
CCC(O)CNc1nc(SC)nc2sc3c(c12)CCN(C)C3 (centres undefined) | -11% | -1% | -3% | ? | 3%
COc1ccc(Cc2nnc3n2N=C(c2cc4ccccc4o2)CS3)cc1OC | -16% | 0%[57.5 µM] | ? | 3.2µM* | 1%
O=C(CCC1COc2ccccc2O1)Nc1ccccn1 (centres undefined) | -12% | -2% | -3% | 10µM* | 0%
COc1cc2c(cc1OC)-c1nncn1C(C)(C)C2 | -7% | 6% | -2% | 13µM* | 2%
C=CCn1c(SCC(=O)NCC2CCCO2)nc2scc(-c3ccco3)c2c1=O (centres undefined) | -11% | 1% | 2% | 6.3µM* | -2%
COc1ccc(OC)c(CCNC(=O)c2nn(C)c3c2CSc2ccccc2-3)c1 | 23%[10.9 µM] | · | 0% | · | ·
Cc1ccccc1CCNC(=O)c1ccc2c(c1)nc1n2CCCCC1 | -4%[10.9 µM] | · | ? | · | ·
c1ccc(CCCNc2ncnc3nc[nH]c23)cc1 | -15% | 1% | 0% | 7.9µM* | ·
CCCS(=O)(=O)Nc1cc2c(cc1NCc1ccccc1)n(C)c(=O)n2C | -11%[10.9 µM] | · | ? | · | ·
Cc1nc2ccccc2c2oc(C(=O)N3CCN(C(=O)c4ccco4)CC3)cc12 | -21% | -1% | 1% | 13µM* | 3%
COc1ccc(OC)c(NC(=O)CSc2nc3c(c(=O)n(C)c(=O)n3C)n2C)c1 | -11% | 0%[57.5 µM] | 0% | 2µM* | 1%
COc1cc(C(=O)Nc2cc(-c3ccccc3)[nH]n2)cc(OC)c1OC | 4% | 0%[0.0738 µM] | ? | 0.79µM* | -2%
COCCNc1ncnc2c1cnn2-c1ccc(Cl)cc1 | · | · | · | · | 10%[20.6 µM]
CCOC(=O)c1c(C)nc2sccn12 | -15% | -1% | -5% | 13µM* | 0%
CCOc1cc(N2CCOCC2)c(OCC)cc1NC(=O)c1nc2nc(C)cc(C)n2n1 | 2% | 0%[57.5 µM] | -1% | 5µM* | -2%
C=CCn1c2ccccc2c2nnc(SCCCn3c(=O)[nH]c4ccccc43)nc21 | -40% | -6% | ? | 1.3µM* | 3%
CCCn1c(SCC(=O)Nc2ccc3c(c2)OCO3)nc2c1c(=O)n(C)c(=O)n2C | -10% | 0%[57.5 µM] | 0% | 2.5µM* | 4%
Cc1nn(-c2ccccn2)c2nc(-c3cccs3)cc(C(=O)N3CCOCC3)c12 | -5% | -1% | 0% | 3.2µM* | -3%
CC(=O)Nc1ccc(S(=O)(=O)Nc2nc3ccccc3nc2N2CCCC2)cc1 | -3% | 1%[0.369 µM] | 0% | 13µM* | 0%
Cc1ccc(NC(=O)CSc2nccn2C2CCCC2)cc1 | -13%[10.9 µM] | · | -2% | · | ·
CCOc1ccc(N(CC)S(=O)(=O)N2CCCC(C(=O)Nc3ccc(NC(C)=O)cc3)C2)cc1 (centres undefined) | -1%[10.9 µM] | · | ? | · | ·
COc1cc2c(cc1OC)-c1nnc(C)n1C1(CCCC1)C2 | -6% | 0% | -3% | ? | ·
Cc1ccc(OCc2nc(-c3ccc(C(=O)NCCc4ccc(S(N)(=O)=O)cc4)cc3)oc2C)cc1 | -10%[10.9 µM] | · | -1% | · | ·
Cc1cccc(CNc2nc(-c3ccc4c(c3)OCO4)nc3ccccc23)c1 | -22% | -1% | 12%[11.4 µM] | 27% | 3%[9.22 µM]
